Measured values taken from PubChem BioAssay AID1159580 (chemical genetic matrix, 2015).
Values joined by “and” are separate entries in the source; they are usually repeats but may differ in a detail not shown here. Identical values can stand only once. The campaign covered roughly 5,500 compounds. About 2,000 (36%) were called active. About 18% were inconclusive and are not listed. Rule as the data show it: active = normalized growth mostly below about 0.91 (no sharp cut-off); inconclusive = no clear call, values can overlap the other calls; inactive = mostly above about 0.92. This is one part of the list.

Assay: chemical genetic growth profiling, strain panel (AID 1159580);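 also: tested at 20 µM; growth read once vehicle control cultures reached saturation at 30 °C; 1 = growth at the plate median or of vehicle wells; lower values mean less growth of the strain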
Conditions: S. cerevisiae deletion strains, growth OD

Measured: normalized growth

CC1=CC2C(CC1=O)C(C)=CCC2C(C)C (configuration not stated)
active: locus YDL185W, strain tfp1, stronger effect = lower value 0.83 | locus YDL192W, strain arf1, stronger effect = lower value 0.769 | locus YDR392W, strain spt3, stronger effect = lower value 0.594 | locus YDR502C, strain sam2, stronger effect = lower value 0.895 | locus YEL061C, strain CIN8, stronger effect = lower value 0.911 | locus YGL086W, strain mad1, stronger effect = lower value 0.888 | locus YGR135W, strain pre9, stronger effect = lower value 0.881 | locus YKR001C, strain vps1, stronger effect = lower value 0.623 | locus YLR330W, strain CHS5, stronger effect = lower value 0.873 | locus YLR371W, strain rom2, stronger effect = lower value 0.841 | locus YLR418C, strain cdc73, stronger effect = lower value 0.687 | locus YMR223W, strain ubp8, stronger effect = lower value 0.901 | locus YNL071W, strain lat1, stronger effect = lower value 0.913 | locus YNR052C, strain pop2, stronger effect = lower value 0.895 | locus YOR184W, strain ser1, stronger effect = lower value 0.634 | locus YPL051W, strain arl3, stronger effect = lower value 0.886 | strain wtn01, stronger effect = lower value 0.898
0.905 (active) and 0.973 (inactive): locus YHR030C, strain SLT2, stronger effect = lower value
inactive: locus YAL021C, strain ccr4, stronger effect = lower value 1.02 | locus YAL026C, strain drs2, stronger effect = lower value 0.996 | locus YAL030W, strain snc1, stronger effect = lower value 1 | locus YBL061C, strain skt5, stronger effect = lower value 1.02 | locus YBR009C, strain hhf1, stronger effect = lower value 0.98 | locus YBR021W, strain FUR4, stronger effect = lower value 0.923 | locus YBR023C, strain chs3, stronger effect = lower value 0.992 | locus YBR171W, strain sec66, stronger effect = lower value 1 | locus YBR229C, strain ROT2, stronger effect = lower value 1.01 | locus YBR231C, strain swc5, stronger effect = lower value 0.998 | locus YBR279W, strain paf1, stronger effect = lower value 1 | locus YCL011C, strain gbp2, stronger effect = lower value 1.01 | locus YCL016C, strain dcc1, stronger effect = lower value 1.01 | locus YCL029C, strain bik1, stronger effect = lower value 0.976 | locus YCL061C, strain MRC1, stronger effect = lower value 0.991 | locus YCL069W, strain vba3, stronger effect = lower value 1.01 | locus YCR088W, strain abp1, stronger effect = lower value 1 | locus YDL005C, strain med2, stronger effect = lower value 1.02 | locus YDL035C, strain GPR1, stronger effect = lower value 0.96 | locus YDL040C, strain nat1, stronger effect = lower value 1.01 | locus YDL074C, strain BRE1, stronger effect = lower value 0.902 | locus YDL101C, strain DUN1, stronger effect = lower value 0.966 | locus YDR001C, strain nth1, stronger effect = lower value 0.996 | locus YDR069C, strain doa4, stronger effect = lower value 1.02 | locus YDR101C, strain arx1, stronger effect = lower value 0.929 | locus YDR137W, strain rgp1, stronger effect = lower value 0.896 | locus YDR159W, strain sac3, stronger effect = lower value 1.01 | locus YDR162C, strain NBP2, stronger effect = lower value 0.92 | locus YDR195W, strain ref2 0.977 | locus YDR297W, strain sur2, stronger effect = lower value 1.02 | locus YDR318W, strain mcm21, stronger effect = lower value 0.946 | locus YDR334W, strain swr1, stronger effect = lower value 1.01 | locus YDR335W, strain msn5, stronger effect = lower value 1.01 | locus YDR388W, stronger effect = lower value 0.987 | locus YEL003W, strain gim4, stronger effect = lower value 1.02 | locus YEL037C, strain rad23, stronger effect = lower value 0.997 | locus YEL061C, strain CIN8 (second series), stronger effect = lower value 1.01 | locus YER015W, strain faa2, stronger effect = lower value 1 | locus YER016W, strain bim1, stronger effect = lower value 1.01 | locus YER110C, stronger effect = lower value 1.01 | locus YER111C, strain swi4, stronger effect = lower value 0.996 | locus YER155C, strain BEM2 (second series), stronger effect = lower value 0.98 | locus YER155C, strain BEM2, stronger effect = lower value 0.948 | locus YER167W, strain BCK2, stronger effect = lower value 0.937 | locus YFR010W, strain ubp6, stronger effect = lower value 1 | locus YGL078C, strain dbp3, stronger effect = lower value 0.943 | locus YGL167C, strain pmr1, stronger effect = lower value 1.01 | locus YGL173C, strain kem1, stronger effect = lower value 1.01 | locus YGL227W, strain vid30, stronger effect = lower value 1.01 | locus YGL240W, strain doc1, stronger effect = lower value 0.998 | locus YGL248W, strain PDE1, stronger effect = lower value 0.952 | locus YGL253W, strain hxk2, stronger effect = lower value 1 | locus YGR252W, strain gcn5, stronger effect = lower value 0.972 | locus YHR013C, strain ard1, stronger effect = lower value 1.03 | locus YHR027C, strain rpn1, stronger effect = lower value 1.01 | locus YHR079C, strain IRE1 (second series), stronger effect = lower value 0.989 | locus YHR079C, strain IRE1, stronger effect = lower value 0.96 | locus YHR094C, strain hxt1, stronger effect = lower value 0.989 | locus YHR129C, strain ARP1, stronger effect = lower value 0.95 | locus YHR142W, strain chs7, stronger effect = lower value 0.981 | locus YHR200W, strain rpn10, stronger effect = lower value 0.968 | locus YIL066C, strain RNR3, stronger effect = lower value 0.9 | locus YIL073C, strain SPO22, stronger effect = lower value 0.91 | locus YIL125W, strain kgd1, stronger effect = lower value 0.934 | locus YIR030C, strain dcg1, stronger effect = lower value 0.979 | locus YJL092W, strain hpr5, stronger effect = lower value 0.998 | locus YJL095W, strain BCK1 (second series), stronger effect = lower value 1.01 | locus YJL095W, strain BCK1, stronger effect = lower value 0.808 and 0.979 | locus YJL115W, strain asf1, stronger effect = lower value 1.01 | locus YJL129C, strain trk1, stronger effect = lower value 1 | locus YJL134W, strain LCB3, stronger effect = lower value 1.02 | locus YJL154C, strain vps35, stronger effect = lower value 1.01 | locus YJL164C, strain tpk1, stronger effect = lower value 0.994 | locus YJL166W, strain qcr8, stronger effect = lower value 0.978 | locus YJL168C, strain set2, stronger effect = lower value 0.978 | locus YJL187C, strain SWE1 (second series), stronger effect = lower value 0.971 | locus YJL187C, strain SWE1, stronger effect = lower value 1 | locus YJR043C, strain POL32, stronger effect = lower value 0.98 | locus YJR066W, strain TOR1, stronger effect = lower value 0.949 | locus YKL009W, strain mrt4, stronger effect = lower value 0.945 | locus YKL068W, stronger effect = lower value 0.978 | locus YKL085W, strain MDH1 (second series), stronger effect = lower value 0.932 | locus YKL085W, strain MDH1, stronger effect = lower value 0.932 | locus YKL160W, strain elf1, stronger effect = lower value 0.992 | locus YKR026C, strain gcn3, stronger effect = lower value 0.983 | locus YKR091W, strain srl3, stronger effect = lower value 1.01 | locus YLL001W, strain dnm1, stronger effect = lower value 0.998 | locus YLL026W, stronger effect = lower value 1.01 | locus YLL041C, strain sdh2, stronger effect = lower value 1 | locus YLR027C, strain aat2, stronger effect = lower value 0.997 | locus YLR039C, strain RIC1, stronger effect = lower value 0.717 | locus YLR058C, strain SHM2, stronger effect = lower value 0.994 | locus YLR102C, strain apc9, stronger effect = lower value 0.985 | locus YLR113W, strain HOG1, stronger effect = lower value 0.968 | locus YLR221C, strain rsa3, stronger effect = lower value 0.979 | locus YLR258W, strain gsy2, stronger effect = lower value 1 | locus YLR262C, strain YPT6 (second series), stronger effect = lower value 0.896 | locus YLR262C, strain YPT6, stronger effect = lower value 0.709 | locus YLR268W, strain sec22, stronger effect = lower value 0.923 | locus YLR320W, strain mms22, stronger effect = lower value 0.9 | locus YLR342W, strain FKS1 (second series), stronger effect = lower value 0.864 | locus YLR342W, strain FKS1, stronger effect = lower value 1.01 | locus YLR357W, strain rsc2, stronger effect = lower value 1.03 | locus YLR370C, strain arc18, stronger effect = lower value 1.02 | locus YLR384C, strain iki3, stronger effect = lower value 1 | locus YML016C, strain PPZ1, stronger effect = lower value 1.01 | locus YML032C, strain rad52, stronger effect = lower value 0.948 | locus YML120C, strain ndi1, stronger effect = lower value 1 | locus YML124C, strain tub3, stronger effect = lower value 0.985 | locus YMR058W, strain fet3, stronger effect = lower value 1.01 | locus YMR078C, strain ctf18, stronger effect = lower value 0.974 | locus YMR125W, strain sto1, stronger effect = lower value 1.01 | locus YMR129W, stronger effect = lower value 1.03 | locus YMR205C, strain PFK2, stronger effect = lower value 0.966 | locus YMR231W, strain pep5, stronger effect = lower value 0.984 | locus YMR307W, strain GAS1, stronger effect = lower value 0.795 | locus YNL067W, strain RPL9B, stronger effect = lower value 0.986 | locus YNL183C, strain NPR1, stronger effect = lower value 0.96 | locus YNL209W, strain ssb2, stronger effect = lower value 1.01 | locus YNL233W, strain BNI4, stronger effect = lower value 0.874 | locus YNL248C, strain rpa49, stronger effect = lower value 0.997 | locus YNL250W, strain rad50, stronger effect = lower value 0.956 | locus YNL271C, strain bni1, stronger effect = lower value 0.936 | locus YNL298W, strain CLA4, stronger effect = lower value 0.924 | locus YNL307C, strain MCK1, stronger effect = lower value 0.914 | locus YNL322C, strain KRE1 (second series), stronger effect = lower value 1.01 | locus YNL322C, strain KRE1, stronger effect = lower value 1 | locus YNR049C, strain mso1, stronger effect = lower value 1.01 | locus YOL006C, strain TOP1, stronger effect = lower value 0.683 | locus YOL012C, strain htz1 0.956 | locus YOL147C, strain pex11, stronger effect = lower value 0.945 | locus YOR001W, strain rrp6, stronger effect = lower value 0.984 | locus YOR061W, strain CKA2, stronger effect = lower value 0.967 | locus YOR069W, strain VPS5, stronger effect = lower value 0.978 | locus YOR070C, strain gyp1, stronger effect = lower value 0.992 | locus YOR080W, strain dia2, stronger effect = lower value 1.01 | locus YOR083W, strain WHI5, stronger effect = lower value 0.966 | locus YOR106W, strain vam3, stronger effect = lower value 0.973 | locus YOR136W, strain idh2, stronger effect = lower value 0.959 | locus YOR144C, strain elg1, stronger effect = lower value 0.969 | locus YOR231W, strain MKK1, stronger effect = lower value 0.993 | locus YOR265W, strain rbl2, stronger effect = lower value 1.01 | locus YOR270C, strain vph1, stronger effect = lower value 0.844 | locus YOR290C, strain snf2, stronger effect = lower value 0.972 | locus YOR316C, strain cot1, stronger effect = lower value 0.983 | locus YPL055C, strain LGE1, stronger effect = lower value 0.938 | locus YPL078C, strain atp4, stronger effect = lower value 0.991 | locus YPL106C, strain sse1, stronger effect = lower value 1.01 | locus YPL240C, strain hsp82, stronger effect = lower value 1.02 | locus YPL256C, strain CLN2, stronger effect = lower value 0.957 | locus YPR119W, strain clb2, stronger effect = lower value 0.978 | locus YPR141C, strain kar3, stronger effect = lower value 0.973 | locus YPR163C, strain tif3, stronger effect = lower value 0.97 | locus YPR167C, strain met16, stronger effect = lower value 0.995
